This is one part of a sample in which hits are shown more often than they occur.
Mtb RmlCD inh = M. tuberculosis RmlC/RmlD coupled enzyme inhibitors, primary screen, biochemical, compound mixtures, 384-well, from 1536-well plates. dTDP-4-dehydrorhamnose reductase (Mycobacterium tuberculosis (strain ATCC 25618 / H37Rv)) …. RmlC+RmlD coupled enzyme assay, percent inhibition; primary screen in compound mixtures. inhibition, % at 3.6 µM. 160,000 tested, 0.03% active. AID 1533, 2009; in the data active means inhibition mostly above about 34%, no sharp cut-off
Target sequence (P9WH09 whole entry, looked up): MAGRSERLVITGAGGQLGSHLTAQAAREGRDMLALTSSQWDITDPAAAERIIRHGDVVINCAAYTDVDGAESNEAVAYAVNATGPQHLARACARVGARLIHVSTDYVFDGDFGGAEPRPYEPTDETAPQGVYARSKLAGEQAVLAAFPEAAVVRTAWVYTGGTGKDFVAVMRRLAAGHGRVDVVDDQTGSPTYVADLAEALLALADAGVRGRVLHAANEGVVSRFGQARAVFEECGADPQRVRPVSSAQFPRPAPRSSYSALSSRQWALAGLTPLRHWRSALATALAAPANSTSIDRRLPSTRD
Target sequence (P9WH11 whole entry, looked up): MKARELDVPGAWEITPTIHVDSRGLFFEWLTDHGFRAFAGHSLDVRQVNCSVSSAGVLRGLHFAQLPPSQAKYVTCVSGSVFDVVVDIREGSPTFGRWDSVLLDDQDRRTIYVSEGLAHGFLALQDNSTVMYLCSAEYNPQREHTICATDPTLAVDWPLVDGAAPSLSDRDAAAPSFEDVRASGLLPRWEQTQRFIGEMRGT
YopH PTP inh = YopH tyrosine phosphatase inhibitors, primary screen, biochemical, fluorescence Ex485/Em525; 140,000 tested, 0.16% active; YopH tyrosine phosphatase [Yersinia enterocolitica]; inhibition, % (no concentration beside the values); in the data active means inhibition above about 50%
Starred values were filed as active, the others as inactive; x = no result given.

SMILES	Mtb RmlCD inh	YopH PTP inh
CCCCN(C)CCNC(=O)c1ccc(Cn2c(=S)[nH]c3ccc(Br)cc3c2=O)cc1	20	x
CC1CN(S(=O)(=O)c2cccc(C(=O)OCc3cc(=O)oc4cc(O)ccc34)c2)CC(C)O1 (configuration not stated)	64*	1
COc1ccc(NCc2ccc([N+](=O)[O-])s2)cc1	-9	48
CCCCCN1C(=O)Cn2c(nc3ccccc3c2=O)C1C (configuration not stated)	-6	x
O=C1C(=O)N(Cc2ccccc2)C(=O)N1CCN1C(=O)c2ccccc2C1=O	-3	x
COC(=O)C1=C(C)NC(=O)/C1=C\N(C)C	-9	x
O=c1[nH]c(Nc2ccccc2)cc2ccccc12	-5	101*
CCOC(=O)c1ccc(NC(=O)Cn2ccc([N+](=O)[O-])n2)cc1	13	x
S=c1[nH]nc(-c2ccc(Cl)cc2)n1/N=C/C=C/c1ccco1	60	x
O=C1C=C(NCCN2CCOCC2)C(=O)c2cnccc21	x	101*
Cc1c(Cl)c(=O)oc2cc(OC(C)C)ccc12	x	-15
CCN(Cc1ccncc1)Cc1c(O)ccc2cc(Br)ccc12	2	x
CCn1c(C)nc2cc(C(=O)N/N=C/c3ccc(OC)cc3)ccc21	4	x
CCc1ccc(S(=O)(=O)/N=C2\C=CC(=O)c3ccccc32)cc1	-8	x
COc1ccc(NCc2ccc([N+](=O)[O-])s2)c(OC)c1	-10	76*
O=c1nccc(Nc2ccccc2)[nH]1	-6	x
Cc1oc2c(c1C(=O)c1ccccc1)C(=O)C(=O)c1ccccc1-2	x	89*
CC(=O)NC1=C(NC2CCS(=O)(=O)C2)C(=O)c2ccccc2C1=O (configuration not stated)	11	-3
CN(C)c1cccc(C(=O)OCc2cc(=O)oc3cc(O)ccc23)c1	11	10
COC(=O)CSc1nnc(CNC(=O)c2cccc(C)c2)n1-c1ccccc1OC	x	76*
CCN(c1ccc(NC(=O)COC(=O)/C=C/c2cccs2)cc1)C(C)C	-6	x
Cc1cc(NC(=O)CSc2nc3cc(C(=O)NCCCOC(C)C)ccc3c(=O)n2Cc2ccco2)no1	-6	x
O=C(COc1cccc(Br)c1)N/N=C1\CCSC1	6	x
Cc1cc(C)[n+]2[nH]c(N)c(N=Nc3ccccc3)c2n1	-9	x
COCCCn1c(=O)/c(=C\c2ccccc2OC(F)F)s/c1=C(/C#N)C(=O)NC(C)C	-8	-16
SMILES	Mtb RmlCD inh	YopH PTP inh
O=C1CN(C(=O)CNCc2ccc(Cl)cc2)c2ccccc2N1	12	x
O=S(=O)(c1ccc2ccccc2c1)N1CCC(c2nc(-c3ccncc3)no2)CC1	x	50*
CC(=C/C(=O)O)/C=C/c1ccc([N+](=O)[O-])cc1	8	-12
C=CC[N+]1(CC(=O)NCc2ccc(NC(C)=O)cc2)CCOCC1	16	x
O=C(NCCN1CCOCC1)c1ccncc1	-6	-31
CN1CCNC(=O)C1CC(=O)NCCc1ccccc1F (configuration not stated)	-7	x
COCCCn1c(=O)/c(=C\c2ccc(OC(F)F)c(OC)c2)s/c1=C(/C#N)C(=O)NCCOC	66*	x
CCOC(=O)C(NC(=O)Nc1ccccc1)(OCC)C(F)(F)F (configuration not stated)	x	53*
CCC(=O)Oc1ccc2c(C)c(Cl)c(=O)oc2c1	43*	-32
COC(=O)CSc1nnc(CNC(=O)c2ccccc2OC)n1C	20	-38
O=C1C(=O)c2c(C(=O)c3ccccc3)coc2-c2ccccc21	9	75*
Cc1ccsc1CN(C)C(=O)CCc1nnc(COc2ccccc2)o1	6	x
S=c1[nH]nc(-c2ccccc2)n1/N=C/C=C/c1ccco1	9	51*
COc1ccc(C2=Nc3cccc4cccc(c34)N2)cc1	1	-21
COc1ccc2nc3ccccc3nc2c1	-8	x
CCOC(=O)c1ccc(NS(=O)(=O)c2cc(-c3nnnn3C(C)C)ccc2OC)cc1	x	62*
CCOC(=O)C(NC(=O)NCc1ccc(F)cc1)(OCC)C(F)(F)F (configuration not stated)	-14	-15
COc1ccc(N2CCN(Cc3cc(=O)oc4cc(-c5ccccc5)c(O)cc34)CC2)cc1	x	0
S=C1NCN(C2CCCCC2)CN1CCc1ccccc1	10	x
O=c1cc(CN2CCN(c3ccccc3F)CC2)c2cc(O)c(-c3ccccc3)cc2o1	x	61*
CCN1C(=C2C(=O)c3ccccc3C2=O)C=Cc2ccccc21	-38	-3
COc1ccccc1NC(=O)CN(Cc1ccco1)C(=O)c1cc2ccccc2o1	5	x
Cc1nnc(SC(C(=O)Nc2ccc(Cl)c([N+](=O)[O-])c2)c2ccccc2)[nH]c1=O (configuration not stated)	-11	x
Cc1cc(C)cc(Oc2ccc(NC(=O)C3CC=CCC3C(=O)O)cc2)c1 (configuration not stated)	2	x
COc1ccc(CC(NC(C)=O)C(=O)NC2CCN(c3nnnn3-c3ccccc3)CC2)cc1OC (configuration not stated)	-10	x
SMILES	Mtb RmlCD inh	YopH PTP inh
COC(=O)c1ccccc1N=Nc1c(C)noc1C	-9	x
Cc1c(Br)cc(C(=O)OC2CCN(C)CC2)c(C)c1C	17	54*
CCn1c(C)nc2cc(C(=O)N/N=C(\C)c3ccc(OC)cc3O)ccc21	37*	x
N#Cc1c(N)n(CCNC(=O)c2ccccc2)c2nc3ccccc3nc12	x	-27
O=C1Nc2ccccc2N(O)N1c1cc(-c2ccccc2)[nH]n1	4	x
CC(=O)N1CCCC1(C(=O)O)c1ccccc1 (configuration not stated)	-18	x
CCOC(=O)c1c[nH][nH]c1=O	-10	x
COc1ccc(-n2nc3ccccc3n2)cc1	0	50*
CSc1cccc(NC(=S)N(CCC(C)C)C2CCN(C(C)C)CC2)c1	4	x
COc1nc(Nc2ccc([N+](=O)[O-])cc2)nc(NC2CCCCC2)n1	-12	x
O=C(O)c1ccccc1SCC(=O)N1c2ccccc2Sc2ccccc21	-16	60*
CN(C)c1ccc(-c2noc(C3CCN(S(=O)(=O)c4cccc(Cl)c4)CC3)n2)cc1	-10	-32
N#Cc1c(N)n(CCNC(=O)c2cccs2)c2nc3ccccc3nc12	x	54*
O=C(O)CCCNc1cc(N2CCC3(CC2)OCCO3)c2noc3c2c1C(=O)c1ccccc1-3	-11	9
O=C1C=Cc2ccccc2C1=O	x	63*
CCOC(=O)N1CCN(c2cc(NCCC(=O)O)c3c4c(onc24)-c2ccccc2C3=O)CC1	9	87*
O=C(C1=C(c2ccccc2)C(=O)c2ccccc2C1=O)c1ccccc1	-9	-30
CCOC(=O)c1cnn(-c2ccccc2)c1NC(=O)CN1CCCCC1	-41	x
CCn1nnnc1-c1ccc(OC)c(S(=O)(=O)Nc2ccc(C(=O)OC)cc2)c1	0	-7
CCc1ccc(S(=O)(=O)/N=C2/C=C(Sc3ncn[nH]3)C(=O)c3ccccc32)cc1	-1	93*
CN(C1=C(NC(=O)c2ccccc2)C(=O)c2ccccc2C1=O)C1CCS(=O)(=O)C1 (configuration not stated)	x	65*
O=C1Cc2ccccc2C(=O)N1CCc1ccccc1	8	100*
Cc1oc2c(c1C(=O)O)C(=O)c1ccccc1C2=O	-8	x
CC1(C)COC(/C=C/c2ccc([N+](=O)[O-])cc2)=N1	7	52*
COc1ccc(C(=O)OC2CCN(C)CC2)cc1	x	3
Nc1cccc(C2=Nc3cccc4cccc(c34)N2)c1	9	62*

From PubChem BioAssay
